In PubChem BioAssay AID504340 (NMMLSC, 2011) one finds GFP response vs DMSO data, which are given here for six compounds.

Calls of active or inactive are those of the source.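 The calls were made as follows: active = GFP response above 150% of the DMSO control; inconclusive = Under 70 cell events counted for a yeast strain; inactive = the rest.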

The test is described as follows: yeast TOR pathway CIT2-GFP reporter retest – flow cytometry, third cherry pick, single plex, confirmation (AID 504340).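 Also: median GFP fluorescence over all cells with no mother versus daughter split; sample signal as a ratio to the plate DMSO mean so 100% equals DMSO.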 The following applies: S. cerevisiae CIT2-GFP strain, 3 h, at 10 µM, active compounds read high. Background: A flow cytometer gives signals particle by particle.
`C/C(O)=C(\C#N)C(=O)Nc1cc(Br)ccc1Br`: the GFP response vs DMSO was 116% (inactive).

Regarding `CN1CCN(c2ncnc3ccc(Br)cc23)CC1`, the GFP response vs DMSO is 103% (inactive).

For `CN(C)C(=O)Oc1ccc(Cl)c2cccnc12`, the GFP response vs DMSO was 104% (inactive).

Take `Cc1ccc2c(c1N)C(=O)c1ccccc1C2=O`: the GFP response vs DMSO is 109% (inactive).

As to `CN(C)C(=O)Oc1ccnc2cc(Cl)ccc12`, the GFP response vs DMSO is 106% (inactive).

On to `CCN1CCN(c2ncnc3ccc(Br)cc23)CC1`, for which the GFP response vs DMSO was 109% (inactive).
